# Shown are actives, neighbours in structure and some others; about 9.9% of the full set was active somewhere.
# KB-V1 MDR tox: qHTS assay for MDR1-selective chemotherapeutics: Primary screen using the drug-selected MDR subline cells KB-V1 | KB-V1 MDR cells viability, CellTiter-Glo, 72 h | Potency, µM (doses to about 46.1 µM), most hits filed as cytotoxic | 400,000 tested, 3.4% active; note: potency is the fitted concentration of half-maximal effect; % is set by controls: 0 for no effect and ±100 for the full control effect; nearly all actives have a fitted effect of over 60% in size
#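 Drug-selected KB-V1 cells, grown in DMEM lacking phenol red with 10% FBS, receive compound titrations; after three days at 37 degrees C, surviving cell ATP is quantified by CellTiter-Glo luminescence and responses normalized and curve-fitted.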
# KB-3-1 cytotox: qHTS assay for MDR1-selective chemotherapeutics: Primary screen using the parental adenocarcinoma cell KB-3-1; KB-3-1 viability, CellTiter-Glo ATP luminescence, 72 h; Potency, µM (doses to about 46.1 µM), most hits filed as cytotoxic; 400,000 tested, 1.4% active; AID 1347075, 2019; note: potency is the fitted concentration of half-maximal effect; % is set by controls: 0 for no effect and ±100 for the full control effect; nearly all actives have a fitted effect of over 60% in size
#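 Cytotoxicity in the drug-sensitive parental line KB-3-1 was scored as loss of CellTiter-Glo luminescence following 72 h incubation with compound. Values come from curve fitting of normalized concentration-response data.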
# IL1B secr inh: qHTS for Inhibitors of Inflammasome Signaling: IL-1-beta AlphaLISA Primary Screen | activity change, % at 57.5 µM | THP-1 LPS/ATP IL-1B secretion, AlphaLISA, 16 h; hits give low values | AID 743279, 2014 | 360,000 tested, 4.7% active; in the data active = activity change below about -50%; inconclusive = mostly about -30% to -49%; note: % is set by controls: 0 for no effect and ±100 for the full control effect
#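 THP-1 cells pretreated 1 hr with compounds (up to 57.5 uM final), then stimulated with LPS (250 ng/mL final) plus ATP (1.25 mM final); secreted IL-1B measured by AlphaLISA after 16 hr, decreased signal indicating inhibition.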
# SW480 rerep: A quantitative high throughput screen for small molecules that induce DNA re-replication in SW480 colon adenocarcinoma cells; SW480 DNA re-replication, Hoechst DNA content imaging, 48 h; Potency, µM (highest dose often 46.1 µM), for the others: at the top dose re-replication activation, hits mostly activators; 340,000 tested, 1.8% active; AID 624297, 2012; note: potency is the fitted concentration of half-maximal effect; % of control where 0% means no effect; nearly all actives have a fitted effect of over 55% in size
#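 Cells (250 per well) received 23 nL compound or DMSO by pin tool and were kept 48 hr at 37 C, 5% CO2. Nuclei were then stained with Hoechst for 40 min and scanned for DNA content.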
# MCF10A rerep: A quantitative high throughput screen for small molecules that induce DNA re-replication in MCF 10a normal breast cells | AID 624296, 2012 | Potency, µM (highest dose often 46.1 µM), inactives show at the top dose activity, positive = re-replication, actives largely listed as activators | MCF 10A DNA re-replication, Hoechst nuclear intensity, 48 h | 350,000 tested, 2.9% active; note: potency is the fitted concentration of half-maximal effect; % of control where 0% means no effect; nearly all actives have a fitted effect of over 50% in size
# The depositor's hits bear a star; i = inactive; ? = inconclusive; · = no result shown; [ ] = dose if it differs, or a comment. Unless noted, calls come from the whole dose curve; as a rule, active = well fitted curve in the direction sought with a large enough effect; inconclusive = small, poorly fitted or top-dose-only effect, or another doubt; inactive = no such curve, though single readings can be large; an effect the other way counts as inactive or inconclusive.
SMILES,KB-V1 MDR tox,KB-3-1 cytotox,IL1B secr inh,SW480 rerep,MCF10A rerep
COc1ccc(OC)c(C2Nc3ccccc3NC3=C2C(=O)CC(C)(C)C3)c1 (stereo not drawn),i,i,-4,-5%,-12%
COc1ccc(Nc2nc(N3CCCCC3)nc3ccccc23)c(OC)c1,i,?,-62*,-3%,25%
CCOC(=O)c1c(C)[nH]c(C)c1S(=O)(=O)N1CCCC(C(=O)N2CCN(c3ccccc3)CC2)C1 (stereo not drawn),?,i,·,·,·
COc1ccccc1NC(=O)CCN1C(=O)/C(=C\c2cc(OC)c(OC)c(OC)c2)SC1=S,i,i,9,5%,1%
O=C(C[n+]1cc(-c2ccc(F)cc2)n2c1CCC2)Nc1nc(-c2ccccc2)cs1,i,?,-2,1%,-8%
C=C1C(=O)OC2CC1C(O)CC(C)=CCCC(C)=CC(O)CC2C (stereo not drawn),?,?,-103*,?,1.3µM*
Cc1cc(N2CCN(S(=O)(=O)c3ccc(Cl)c(Cl)c3)CC2)c2ccccc2n1,?,21µM*,-12,7%,?
CCOC(=O)c1ccc(NC(=S)NN2CCOCC2)cc1,i,i,15,-1%,23µM*
COCCN(CCOC)c1nc(-c2ccc(C)cc2)nc2ccccc12,?,i,-6,7%,?
C=CCc1ccccc1OCc1nc2ccccc2n1CC,i,i,·,·,·
CCn1c(COc2ccccc2)nnc1SCC(=O)CC(=O)Nc1ccccc1OC,i,i,28,-1%,29%
CCCN(CC(=O)Nc1ccccc1OC)C(=O)c1ccc(COc2ccccc2)o1,?,i,9,-12%,-8%
O=C1OC(N2C(=O)CC[C@H]2C(=O)Nc2cccc(F)c2)c2ccccc21 (stereo partly drawn),i,i,10,4.1µM*,-57%
Cc1ccc(/C=C/C(=O)NCCc2c[nH]c3ccccc23)o1,i,i,-15,-1%,2%
C=CCOC(=O)/C=C/C(=O)NC(N)=O,i,i,-20,-4%,?
COc1ccc(-c2nnc3sc(-c4cccs4)nn23)cc1OC,i,i,-52*,-4%[9.22 µM],?
CCCCn1c(N)c(S(=O)(=O)c2ccc(C)cc2)c2nc3ccccc3nc21,?,?,-81*,0.65µM*,3.7µM*
N#CC(c1ccccc1)C1CCN(Cc2ccccc2)CC1 (stereo not drawn),21µM*,i,-16,-1%,13%
CC(C)(C)C1N=C(c2ccc3ccccc3c2)OC1=O (stereo not drawn),i,i,15,-2%,-5%
Cc1cc(C)cc(N(C(=O)c2snc(C(N)=O)c2N)C(C(=O)NCC2CCCO2)c2ccc(C)o2)c1 (stereo not drawn),i,i,-51*,?,?
O=C(NC1CCNCC1)C1CCCCC1,i,i,16,-6%,-10%
O=S(=O)(Nc1nc(-c2sccc2Cl)cs1)c1cc(Cl)ccc1Cl,i,i,35,-1%,8.2µM*
CCOc1cc(CNC(=O)c2ccc3c(c2)NC(=O)C2CCCCN32)cc(OCC)c1OCC (stereo not drawn),i,i,·,·,·
COc1ccc(C(=O)Nc2ccccc2)cc1NC(=O)c1ccc([N+](=O)[O-])cc1,?,i,-63*,2%,2%
Cc1cc(C)n2c(Nc3ccc4c(c3)OCCO4)c(CC(C)C)nc2n1,i,i,49,·,·
SMILES,KB-V1 MDR tox,KB-3-1 cytotox,IL1B secr inh,SW480 rerep,MCF10A rerep
CS(=O)(=O)c1ccc2nc(NC(=O)c3ccccc3Cl)sc2c1,i,i,-2,-80%,0.82µM*
O=C1C(=O)c2ccccc2C(O)=C1CC=C(Cl)Cl,3.7µM*,15µM*,-5,3%,-1%
CCCCCCn1nc(C(=O)Nc2nc3c(s2)CCCC3)c2ccccc2c1=O,i,i,20,-5%,?
COc1ccc(Cl)cc1NC(=O)CCN1C(=O)C2C3CCC(C3)C2C1=O (stereo not drawn),i,i,-9,-14%,-19%
CC1(C(=O)Nc2cccc(Oc3ccccc3)c2)Cc2c(-c3ccc4c(c3)OCO4)ccnc2O1 (stereo not drawn),5.8µM*,4.6µM*,80,·,·
Nc1nc(N2CCN(c3cccc(Cl)c3)CC2)n[nH]1,i,?,-4,-9%,0%
COCCNC(=O)C(OC(=O)CC1Sc2ccccc2NC1=O)c1ccccc1 (stereo not drawn),?,i,24,-5%,1%
Cn1c(=O)c2c(nc(NCCNC(=O)c3ccco3)n2Cc2ccccc2)n(C)c1=O,i,i,0,0%,26µM*
CC(Oc1ccc(Br)cc1)C(=O)Nc1ccc(S(=O)(=O)NC2=NCCCCC2)cc1 (stereo not drawn),23µM*,i,2,-2%,-3%
Cc1cccc(OCc2nnc(SCC(=O)N(C(C)C)C(C)C)n2Cc2ccco2)c1C,10µM*,i,0,21µM*,?
FC(F)(F)c1ccc(N2CCN(c3cc(-c4ccccc4)nc4ncnn34)CC2)nc1,?,i,-61*,9%,-1%
O=C1C=C(NC2=CC3OC(c4ccccc4)OCC3OC2=O)CCC1 (stereo not drawn),?,?,-117*,?,?
CC(C)c1ccc(NC(=O)C(c2ccc3c(c2)OCO3)N2CCCCC2)cc1 (stereo not drawn),?,i,0,4%,8%
O=c1oc2ccccc2c(Nc2ccc3ccccc3c2)c1[N+](=O)[O-],i,?,7,21%,?
CCCN(CCC)CCCNC(=O)c1cc2c(-c3ccc(Cl)cc3)nn(C)c2s1,i,i,·,·,·
CC(C)CC(N)c1csc(NC(=O)c2cc(C(C)(C)C)nn2Cc2ccccc2)n1 (stereo not drawn),18µM*,?,-114*,·,·

# Compound activity (PubChem BioAssay)
